Experimental findings from PubChem BioAssay (NCATS) are described below.

Records with an inconclusive call do not appear. The source made the active and inactive calls. The call rests on the fitted dose curve; in most records, active means well fitted curve in the direction sought with a large enough effect; inconclusive means small, poorly fitted or top-dose-only effect, or another doubt; inactive means no such curve, though single readings can be large; an effect the other way counts as inactive or inconclusive.

The subject of one assay is MKL-1. Description: qHTS assay to identify novel small-molecules to repurpose for Merkel cell carcinoma treatment (AID 1296009). Further: nearly all actives have a fitted effect of over 60% in size. Further: potency means the concentration at half of the fitted maximal effect. To be noted: MCC and control cell lines, CellTiter-Glo viability, 72 h; series mostly up to 46 µM. An outline of the steps: (§1)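 Cells were incubated with compound for 72 hr at 37 degree celsius before CellTiter-Glo addition. Luminescence was normalized with no-cell wells as full cytotoxicity and DMSO as baseline.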
(Quantitative high-throughput screening tests each substance at several concentrations.)

For a further assay, the system named is MKL-2. The assay is described as above. To be noted: MCC and control cell lines, CellTiter-Glo viability, 72 h; series mostly up to 46 µM. In a few lines: as §1
For orientation: Cellular ATP, detected with luciferase, serves as a proxy for viable cell number.

The test system of another assay is WaGa. Described as above. To be noted: MCC and control cell lines, CellTiter-Glo viability, 72 h; series mostly up to 46 µM. An outline of the steps:
as §1

In another assay the test system is MCC-26. Described as above. To be noted: MCC and control cell lines, CellTiter-Glo viability, 72 h; series mostly up to 46 µM. An outline of the steps:
as §1

The test system of a further assay is Es-2. Description: Primary qHTS to identify gynecologic anti-cancer compounds using libraries of approved drugs and bioactive compounds (AID 1345084). Further: nearly all actives have a fitted effect of over 55% in size. Further: potency means the concentration at half of the fitted maximal effect. Conditions: Gynecologic cancer cell panel viability, ATPlite luminescence, 48 h; series mostly up to 57.5 µM. An outline of the steps: (§2)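 Measured: luminescence after ATPlite addition (15 min, RT). Exposure: 48 h, 37 C, 5% CO2.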

The next assay deals with Hek293T. The description is as above. To be noted: Gynecologic cancer cell panel viability, ATPlite luminescence, 48 h, control line for the selectivity index; series mostly up to 57.5 µM. An outline of the steps: as §2
For another assay, the system named is OV90. The assay is described as above. Conditions: Gynecologic cancer cell panel viability, ATPlite luminescence, 48 h; series mostly up to 57.5 µM. In a few lines: as §2
The subject of a further assay is SKOV3. The description is as above. Conditions: Gynecologic cancer cell panel viability, ATPlite luminescence, 48 h; series mostly up to 57.5 µM. An outline of the steps:
as §2

The subject of another assay is C33A. The assay is described as above. To be noted: Gynecologic cancer cell panel viability, ATPlite luminescence, 48 h; series mostly up to 57.5 µM. An outline of the steps: as §2
A further assay concerns CASKI. Described as above. To be noted: Gynecologic cancer cell panel viability, ATPlite luminescence, 48 h; series mostly up to 57.5 µM. An outline of the steps:
as §2

Another assay relates to HeLa. Described as above. To be noted: Gynecologic cancer cell panel viability, ATPlite luminescence, 48 h; series mostly up to 57.5 µM. In a few lines:
as §2

Another assay deals with JEG-3. Described as above. Conditions: Gynecologic cancer cell panel viability, ATPlite luminescence, 48 h; series mostly up to 57.5 µM. An outline of the steps:
as §2

In another assay the test system is PA-1. The description is as above. Conditions: Gynecologic cancer cell panel viability, ATPlite luminescence, 48 h; series mostly up to 57.5 µM. In a few lines: as §2
In the next assay the test system is Tov-21-G. The assay is described as above. Conditions: Gynecologic cancer cell panel viability, ATPlite luminescence, 48 h; series mostly up to 57.5 µM. In a few lines:
as §2

The next assay deals with Tov112D. The assay is described as above. Conditions: Gynecologic cancer cell panel viability, ATPlite luminescence, 48 h; series mostly up to 57.5 µM. In a few lines: as §2
The next assay relates to NIH3T3. Description: qHTS assay to identify novel small-molecules to repurpose for Merkel cell carcinoma treatment (AID 1296009). Further: nearly all actives have a fitted effect of over 60% in size. Further: potency means the concentration at half of the fitted maximal effect. To be noted: MCC and control cell lines, CellTiter-Glo viability, 72 h; at 44.8 µM (top of the series) unless noted. In a few lines:
as §1

The next assay has as its system UISO. The assay is described as above. To be noted: MCC and control cell lines, CellTiter-Glo viability, 72 h; series mostly up to 46 µM. An outline of the steps: as §1
The subject of the next assay is CAOV3. In words: Primary qHTS to identify gynecologic anti-cancer compounds using libraries of approved drugs and bioactive compounds (AID 1345084). Further: nearly all actives have a fitted effect of over 55% in size. Further: potency means the concentration at half of the fitted maximal effect. To be noted: Gynecologic cancer cell panel viability, ATPlite luminescence, 48 h; series mostly up to 57.5 µM. An outline of the steps: as §2
Assay [1] in a line: Drug repurposing screens with cells derived from glioblastoma tumor samples (AID 1345199). Further: nearly all actives have a fitted effect of over 40% in size. To be noted: GBM patient neurospheres viability, ATP luminescence, 48 h; Potency: tumour line A unless noted; series mostly up to 45.9 µM. An outline of the steps:
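Four patient lines of CD133+ GBM neurospheres were screened at several concentrations; hits were retested in those lines plus three slower-growing GBM lines, using 48-hour treatment and ATP-based viability.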

Regarding `COc1ccc2c(c[n+](C)c3c4cc5c(cc4ccc23)OCO5)c1OC`, the values for the Potency in the assay on MKL-1, in the assay with MKL-2 and in the assay with WaGa were 2.35 µM (active), 0.743 µM (active) and 3.32 µM (active), respectively.

As for `CO/C=C(/C(=O)OC)c1ccccc1Oc1cc(Oc2ccccc2C#N)ncn1`, the Potency result in the assay with MCC-26 is “inactive”. For the same compound, the Potency is 13.7 µM (active) with MKL-2; 31.6 µM (active) in the assay on Es-2; 17.8 µM (active) in the assay on Hek293T; 17.8 µM (active) in the assay on OV90; 7.94 µM (active) with SKOV3.

Consider `CCN1CCN(C(=O)Cc2ccc(Nc3ncc(F)c(Nc4ccc(C(=O)Nc5ccccc5Cl)cc4)n3)cc2)CC1`, for which the Potency result in the assay with MCC-26, in the assay with C33A, in the assay with CASKI, with JEG-3 and in the assay on OV90 was “inactive” each time. The Potency in the assay on MKL-2 is 9.35 µM (active); in the assay on HeLa, 8.91 µM (active); with Hek293T, 25.1 µM (active); in the assay with PA-1 it was 25.1 µM (active); in the assay on SKOV3, 15.8 µM (active); in the assay on Tov-21-G, 28.2 µM (active). The Potency in the assay on Tov112D was 2.51 µM (active).

With `O=C1C(I)=CC(=C(c2cc(I)c(O)c(I)c2)c2ccccc2C(=O)O)C=C1I`, the Potency entry with MCC-26, in the assay on MKL-1, in the assay with MKL-2, in the assay on UISO, in the assay on WaGa and in the assay on C33A was “inactive” each time. Besides, the Potency result in the assay with CAOV3, in the assay on CASKI, with Es-2, in the assay with HeLa, in the assay on Hek293T and in the assay on JEG-3 was “inactive” throughout. The Potency entry (in the assay on OV90; in the assay with PA-1; in the assay on SKOV3; in the assay on Tov-21-G; with Tov112D; in assay [1]) was “inactive” throughout. For the same compound, in the assay on NIH3T3, the result was inactive.

`O=C(O)CCCOc1ccc(Cl)cc1Cl`: the Potency entry in the assay on C33A, with CASKI, in the assay on Es-2, in the assay on HeLa, with Hek293T and with JEG-3 was “inactive” in each case. In addition, the Potency result (in the assay with OV90; with PA-1; with Tov-21-G; in the assay with Tov112D; in assay [1]) was “inactive” throughout.

As to `CC=C(C)C(=O)N[C@@H](c1ccccc1)[C@@H](O)C(=O)O[C@H]1C[C@@]2(O)[C@@H](OC(=O)c3ccccc3)[C@@H]3[C@]4(OC(C)=O)CO[C@@H]4C[C@H](O)[C@@]3(C)C(=O)[C@H](OC(C)=O)C(=C1C)C2(C)C`, the Potency entry with MKL-1 and in the assay on MKL-2 was “inactive” throughout.

On to `CCC1(CCC(C)C)C(=O)NC(=O)NC1=O`, for which the Potency result with C33A, with CASKI, in the assay on Es-2, in the assay on Hek293T, in the assay on JEG-3 and in the assay with OV90 was “inactive” throughout. Besides, the Potency entry (with PA-1; in the assay on Tov-21-G; with Tov112D; in [1]) was “inactive” each time.

In the case of `C[N+](C)(C)CC(=O)O`, the Potency result in [1] was “inactive”.
